# Test results published in paper PMC7862700, “An all-to-all approach to the identification of sequence-specific readers for epigenetic DNA modifications on cytosine”.
# Key:
# Experiment in all cases: DAPPL (digital affinity profiling via proximity ligation, sequencing); 10 mM Tris-HCl pH 7.5, 50 mM NaCl, 1 mM DTT, 4% glycerol, room temperature, 30 min; GST-TFs on glutathione beads, 16-mer random dsDNA library, 0.1% formaldehyde crosslink after washing; high values mean tight binding
# FLI1 = biological target: T1, FLI1 (Homo sapiens, UniProt Q01543 1-452); settings: protein: recombinant; tags: N-terminal GST; dsDNA, one strand shown
# T1 sequence: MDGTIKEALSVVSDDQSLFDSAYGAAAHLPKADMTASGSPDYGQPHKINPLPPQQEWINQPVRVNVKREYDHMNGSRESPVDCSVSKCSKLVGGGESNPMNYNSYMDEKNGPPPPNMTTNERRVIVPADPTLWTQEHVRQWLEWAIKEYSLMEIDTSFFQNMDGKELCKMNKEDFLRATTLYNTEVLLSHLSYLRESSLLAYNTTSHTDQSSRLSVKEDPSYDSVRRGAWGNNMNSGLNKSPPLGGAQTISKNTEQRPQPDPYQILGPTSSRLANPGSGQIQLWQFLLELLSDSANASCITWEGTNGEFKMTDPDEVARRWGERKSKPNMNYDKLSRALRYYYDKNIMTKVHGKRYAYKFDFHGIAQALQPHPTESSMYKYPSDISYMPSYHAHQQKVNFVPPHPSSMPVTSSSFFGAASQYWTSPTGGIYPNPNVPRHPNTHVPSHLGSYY
# Summary of the method: (§1)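 Pools of DNA-barcoded human transcription factors, expressed in yeast as GST fusions on glutathione beads and combined with a tag-only sample, were incubated with 200 nmole of a 16-mer random double-stranded DNA library. Incubation took 30 min at room temperature in Tris/NaCl/DTT/glycerol buffer and was followed by washing, 0.1% formaldehyde crosslinking, proximity ligation (BsaI/T4 ligase, 1 h, 37 °C), PCR amplification and sequencing on an Illumina NextSeq500. Binding signal is the ratio of a hexamer's read frequency for a factor to its frequency for the tag-only sample.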
# ELK1 = biological target: T2, ELK1 (Homo sapiens, UniProt P19419 1-428); settings: protein: recombinant; tags: N-terminal GST; dsDNA, one strand shown
# T2 sequence: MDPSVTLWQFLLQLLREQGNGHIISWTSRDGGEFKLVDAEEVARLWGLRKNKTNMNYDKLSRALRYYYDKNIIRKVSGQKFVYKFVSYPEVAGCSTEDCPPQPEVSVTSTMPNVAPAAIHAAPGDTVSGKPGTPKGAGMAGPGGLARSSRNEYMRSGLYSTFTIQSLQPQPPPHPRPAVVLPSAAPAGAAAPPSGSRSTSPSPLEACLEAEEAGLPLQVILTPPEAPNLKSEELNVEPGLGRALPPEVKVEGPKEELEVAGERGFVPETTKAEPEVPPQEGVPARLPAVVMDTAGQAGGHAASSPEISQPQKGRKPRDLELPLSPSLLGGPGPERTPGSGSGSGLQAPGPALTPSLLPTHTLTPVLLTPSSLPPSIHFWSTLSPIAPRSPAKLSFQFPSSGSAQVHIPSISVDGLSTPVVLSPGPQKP
# Summary of the method: as §1
# GABPA = biological target: T3, GABPA (Homo sapiens, UniProt Q06546 1-454); settings: protein: recombinant; tags: N-terminal GST; dsDNA, one strand shown
# T3 sequence: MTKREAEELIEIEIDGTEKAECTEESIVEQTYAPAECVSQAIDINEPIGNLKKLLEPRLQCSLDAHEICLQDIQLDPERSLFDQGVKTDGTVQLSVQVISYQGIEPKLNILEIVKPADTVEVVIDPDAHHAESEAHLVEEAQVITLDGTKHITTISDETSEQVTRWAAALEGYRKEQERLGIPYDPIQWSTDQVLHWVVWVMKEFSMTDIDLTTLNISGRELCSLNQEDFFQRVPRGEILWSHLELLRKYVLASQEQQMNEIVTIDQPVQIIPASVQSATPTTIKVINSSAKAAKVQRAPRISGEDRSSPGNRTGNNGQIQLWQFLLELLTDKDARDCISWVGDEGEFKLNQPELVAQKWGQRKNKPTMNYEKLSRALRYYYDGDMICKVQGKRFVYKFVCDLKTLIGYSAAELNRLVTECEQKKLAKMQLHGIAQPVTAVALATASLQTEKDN
# Summary of the method: as §1
# ERG = biological target: T4, ERG (Homo sapiens, UniProt P11308 1-479); settings: protein: recombinant; tags: N-terminal GST; dsDNA, one strand shown
# T4 sequence: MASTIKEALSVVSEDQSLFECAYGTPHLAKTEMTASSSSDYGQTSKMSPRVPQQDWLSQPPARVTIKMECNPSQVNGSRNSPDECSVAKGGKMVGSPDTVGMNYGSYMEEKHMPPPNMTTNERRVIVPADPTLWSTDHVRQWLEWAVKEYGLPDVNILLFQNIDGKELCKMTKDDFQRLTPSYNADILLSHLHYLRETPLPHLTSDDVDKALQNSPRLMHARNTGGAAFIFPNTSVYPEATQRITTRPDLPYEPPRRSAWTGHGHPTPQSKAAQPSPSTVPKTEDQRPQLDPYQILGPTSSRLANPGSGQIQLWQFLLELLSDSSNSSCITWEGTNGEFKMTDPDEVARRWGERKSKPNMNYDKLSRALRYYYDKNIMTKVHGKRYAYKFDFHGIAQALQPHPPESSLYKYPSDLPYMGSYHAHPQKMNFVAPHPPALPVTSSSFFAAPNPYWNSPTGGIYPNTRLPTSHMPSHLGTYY
# Summary of the method: as §1
# ELF1 = ELF1 (Homo sapiens, UniProt P32519 1-619); settings: protein: recombinant; tags: N-terminal GST; dsDNA, one strand shown
# Summary of the method: as §1
# EHF = biological target: T5, EHF (Homo sapiens, UniProt Q9NZC4 1-300); settings: protein: recombinant; tags: N-terminal GST; dsDNA, one strand shown
# T5 sequence: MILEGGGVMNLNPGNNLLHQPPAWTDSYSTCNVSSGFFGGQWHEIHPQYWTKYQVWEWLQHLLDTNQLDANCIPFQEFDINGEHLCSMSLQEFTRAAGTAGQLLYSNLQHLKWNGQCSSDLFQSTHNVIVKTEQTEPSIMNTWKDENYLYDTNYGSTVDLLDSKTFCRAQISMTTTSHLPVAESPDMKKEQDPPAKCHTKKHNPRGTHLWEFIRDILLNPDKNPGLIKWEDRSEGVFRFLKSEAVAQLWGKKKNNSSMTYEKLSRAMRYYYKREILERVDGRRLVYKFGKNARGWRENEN
# Summary of the method: as §1
# SPI1 = SPI1 (Homo sapiens, UniProt P17947 1-270); settings: protein: recombinant; tags: N-terminal GST; dsDNA, one strand shown
# Summary of the method: as §1
# SPIB = SPIB (Homo sapiens, UniProt Q01892 1-262); settings: protein: recombinant; tags: N-terminal GST; dsDNA, one strand shown
# Summary of the method: as §1
# ELK3 = biological target: T6, ELK3 (Homo sapiens, UniProt P41970 1-407); settings: protein: recombinant; tags: N-terminal GST; dsDNA, one strand shown
# T6 sequence: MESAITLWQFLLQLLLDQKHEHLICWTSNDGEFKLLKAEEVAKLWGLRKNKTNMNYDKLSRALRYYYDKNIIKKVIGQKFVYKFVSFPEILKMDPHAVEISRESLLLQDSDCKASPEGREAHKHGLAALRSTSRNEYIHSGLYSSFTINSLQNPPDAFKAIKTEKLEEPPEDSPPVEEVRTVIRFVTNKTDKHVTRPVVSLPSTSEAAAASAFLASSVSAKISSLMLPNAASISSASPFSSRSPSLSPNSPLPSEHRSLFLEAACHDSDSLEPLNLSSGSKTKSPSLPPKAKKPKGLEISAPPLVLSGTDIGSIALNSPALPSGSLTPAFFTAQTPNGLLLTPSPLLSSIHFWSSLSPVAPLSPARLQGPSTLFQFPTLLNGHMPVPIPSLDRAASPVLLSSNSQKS
# Summary of the method: as §1
# FEV = biological target: T7, FEV (Homo sapiens, UniProt Q99581 1-238); settings: protein: recombinant; tags: N-terminal GST; dsDNA, one strand shown
# T7 sequence: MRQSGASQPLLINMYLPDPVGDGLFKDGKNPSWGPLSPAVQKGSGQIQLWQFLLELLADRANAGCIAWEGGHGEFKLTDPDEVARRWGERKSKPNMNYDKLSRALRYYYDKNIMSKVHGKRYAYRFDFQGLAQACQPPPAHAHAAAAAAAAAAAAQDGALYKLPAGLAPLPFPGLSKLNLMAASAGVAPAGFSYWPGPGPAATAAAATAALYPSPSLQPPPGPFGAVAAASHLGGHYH
# Summary of the method: as §1
# ETV5 = ETV5 (Homo sapiens, UniProt P41161 1-510); settings: protein: recombinant; tags: N-terminal GST; dsDNA, one strand shown
# Summary of the method: as §1
# HSF1 = HSF1 (Homo sapiens, UniProt Q00613 1-529); settings: protein: recombinant; tags: N-terminal GST; chain copies: 3; dsDNA, one strand shown
# Summary of the method: as §1
# SPIC = biological target: T8, SPIC (Homo sapiens, UniProt Q8N5J4 1-248); settings: protein: recombinant; tags: N-terminal GST; dsDNA, one strand shown
# T8 sequence: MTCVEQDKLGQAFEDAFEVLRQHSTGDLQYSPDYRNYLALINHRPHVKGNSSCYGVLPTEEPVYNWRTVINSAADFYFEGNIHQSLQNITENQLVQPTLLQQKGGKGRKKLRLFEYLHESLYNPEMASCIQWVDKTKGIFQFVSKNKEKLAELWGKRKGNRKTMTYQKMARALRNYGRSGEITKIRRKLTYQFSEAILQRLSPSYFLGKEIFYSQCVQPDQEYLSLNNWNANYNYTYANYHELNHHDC
# Summary of the method: as §1
# ELF4 = ELF4 (Homo sapiens, UniProt Q99607 1-663); settings: protein: recombinant; tags: N-terminal GST; dsDNA, one strand shown
# Summary of the method: as §1
# ELK4 = biological target: T9, ELK4 (Homo sapiens, UniProt P28324-2 1-405); settings: protein: recombinant; tags: N-terminal GST; dsDNA, one strand shown
# T9 sequence: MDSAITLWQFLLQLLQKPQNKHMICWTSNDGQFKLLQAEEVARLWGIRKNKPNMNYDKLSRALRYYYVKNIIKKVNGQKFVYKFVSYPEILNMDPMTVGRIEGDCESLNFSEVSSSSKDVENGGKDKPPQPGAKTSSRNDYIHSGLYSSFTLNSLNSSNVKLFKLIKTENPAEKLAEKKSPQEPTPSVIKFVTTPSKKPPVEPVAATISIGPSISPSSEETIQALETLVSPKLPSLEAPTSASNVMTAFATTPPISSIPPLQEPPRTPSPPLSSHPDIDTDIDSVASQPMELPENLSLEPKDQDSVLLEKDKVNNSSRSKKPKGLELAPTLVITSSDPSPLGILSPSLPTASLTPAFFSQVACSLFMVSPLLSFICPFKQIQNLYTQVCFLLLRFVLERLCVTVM
# Summary of the method: as §1
# ETV2 = biological target: T10, ETV2 (Homo sapiens, UniProt O00321 1-342); settings: protein: recombinant; tags: N-terminal GST; dsDNA, one strand shown
# T10 sequence: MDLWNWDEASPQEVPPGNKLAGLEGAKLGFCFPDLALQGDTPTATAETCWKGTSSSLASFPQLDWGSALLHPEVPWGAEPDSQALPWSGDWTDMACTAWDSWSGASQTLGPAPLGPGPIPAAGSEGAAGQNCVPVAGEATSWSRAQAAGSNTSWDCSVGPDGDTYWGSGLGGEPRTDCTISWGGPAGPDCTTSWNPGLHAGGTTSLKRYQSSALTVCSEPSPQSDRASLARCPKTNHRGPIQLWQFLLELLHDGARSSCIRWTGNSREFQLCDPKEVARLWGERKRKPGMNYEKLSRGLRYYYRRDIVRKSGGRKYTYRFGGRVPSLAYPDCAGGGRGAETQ
# Summary of the method: as §1
# ELF3 = biological target: T11, ELF3 (Homo sapiens, UniProt P78545 1-371); settings: protein: recombinant; tags: N-terminal GST; dsDNA, one strand shown
# T11 sequence: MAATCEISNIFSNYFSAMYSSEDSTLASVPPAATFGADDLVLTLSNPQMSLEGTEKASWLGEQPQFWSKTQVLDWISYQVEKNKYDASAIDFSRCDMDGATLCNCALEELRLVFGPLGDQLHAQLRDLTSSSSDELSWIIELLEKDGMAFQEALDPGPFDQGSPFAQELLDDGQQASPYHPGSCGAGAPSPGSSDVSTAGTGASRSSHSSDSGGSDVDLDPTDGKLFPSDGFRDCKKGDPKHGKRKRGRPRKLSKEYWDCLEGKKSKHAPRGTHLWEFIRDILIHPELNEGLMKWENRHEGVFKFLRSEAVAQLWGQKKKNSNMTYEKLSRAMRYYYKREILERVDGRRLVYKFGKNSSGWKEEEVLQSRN
# Summary of the method: as §1
# CRX = CRX (Homo sapiens, UniProt O43186 1-299); settings: protein: recombinant; tags: N-terminal GST; dsDNA, one strand shown
# Summary of the method: as §1
# ETV1 = ETV1 (Homo sapiens, UniProt P50549 1-477); settings: protein: recombinant; tags: N-terminal GST; dsDNA, one strand shown
# Summary of the method: as §1
# Sequence of CRX (O43186 whole entry): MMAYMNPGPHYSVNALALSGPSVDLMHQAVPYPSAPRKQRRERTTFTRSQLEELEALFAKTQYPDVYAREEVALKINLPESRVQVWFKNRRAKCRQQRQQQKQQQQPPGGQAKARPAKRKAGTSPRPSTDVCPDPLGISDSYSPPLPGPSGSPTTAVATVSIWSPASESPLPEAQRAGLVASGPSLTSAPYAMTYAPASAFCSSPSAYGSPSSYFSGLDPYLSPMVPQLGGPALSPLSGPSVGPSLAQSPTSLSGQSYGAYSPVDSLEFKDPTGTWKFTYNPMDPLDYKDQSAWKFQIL
# Sequence of ELF1 (P32519 whole entry): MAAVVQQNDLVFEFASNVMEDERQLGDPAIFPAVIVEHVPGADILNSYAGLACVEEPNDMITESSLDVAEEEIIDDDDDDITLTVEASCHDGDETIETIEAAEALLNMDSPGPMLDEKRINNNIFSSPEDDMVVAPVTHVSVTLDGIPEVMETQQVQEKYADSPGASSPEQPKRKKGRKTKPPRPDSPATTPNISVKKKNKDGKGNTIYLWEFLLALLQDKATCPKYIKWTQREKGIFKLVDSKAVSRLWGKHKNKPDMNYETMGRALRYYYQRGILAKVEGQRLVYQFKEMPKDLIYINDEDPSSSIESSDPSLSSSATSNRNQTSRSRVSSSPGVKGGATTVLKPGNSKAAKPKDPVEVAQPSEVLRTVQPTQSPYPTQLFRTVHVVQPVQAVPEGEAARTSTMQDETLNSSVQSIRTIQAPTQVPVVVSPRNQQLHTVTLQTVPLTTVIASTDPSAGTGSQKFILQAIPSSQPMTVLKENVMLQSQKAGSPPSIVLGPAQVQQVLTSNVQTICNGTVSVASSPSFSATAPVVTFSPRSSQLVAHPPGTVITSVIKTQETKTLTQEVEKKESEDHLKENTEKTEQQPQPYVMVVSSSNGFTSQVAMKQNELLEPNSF
# Sequence of SPIB (Q01892 whole entry): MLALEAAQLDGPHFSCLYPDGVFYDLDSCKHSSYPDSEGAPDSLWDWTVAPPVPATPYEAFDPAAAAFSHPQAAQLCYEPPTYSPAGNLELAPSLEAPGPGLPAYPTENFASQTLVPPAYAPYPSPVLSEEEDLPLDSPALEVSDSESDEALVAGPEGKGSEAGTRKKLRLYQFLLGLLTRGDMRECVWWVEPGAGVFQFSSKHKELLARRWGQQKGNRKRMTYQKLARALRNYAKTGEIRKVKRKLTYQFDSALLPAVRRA
# Sequence of ETV5 (P41161 whole entry): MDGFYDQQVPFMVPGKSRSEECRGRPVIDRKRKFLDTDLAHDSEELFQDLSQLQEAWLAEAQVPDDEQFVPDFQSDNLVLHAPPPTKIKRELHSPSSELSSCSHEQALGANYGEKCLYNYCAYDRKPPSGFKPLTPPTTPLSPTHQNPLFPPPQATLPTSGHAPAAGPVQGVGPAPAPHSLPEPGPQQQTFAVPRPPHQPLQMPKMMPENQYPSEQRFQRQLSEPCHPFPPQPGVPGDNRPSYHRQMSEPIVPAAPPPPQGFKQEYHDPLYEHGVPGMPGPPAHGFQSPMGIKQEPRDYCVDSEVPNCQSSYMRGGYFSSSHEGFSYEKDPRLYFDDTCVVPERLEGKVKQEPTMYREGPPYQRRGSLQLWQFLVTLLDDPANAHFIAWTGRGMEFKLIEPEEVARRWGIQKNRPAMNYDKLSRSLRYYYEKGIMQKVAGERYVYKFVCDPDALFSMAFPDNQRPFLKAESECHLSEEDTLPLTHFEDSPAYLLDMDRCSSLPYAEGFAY
# Sequence of HSF1 (Q00613 whole entry): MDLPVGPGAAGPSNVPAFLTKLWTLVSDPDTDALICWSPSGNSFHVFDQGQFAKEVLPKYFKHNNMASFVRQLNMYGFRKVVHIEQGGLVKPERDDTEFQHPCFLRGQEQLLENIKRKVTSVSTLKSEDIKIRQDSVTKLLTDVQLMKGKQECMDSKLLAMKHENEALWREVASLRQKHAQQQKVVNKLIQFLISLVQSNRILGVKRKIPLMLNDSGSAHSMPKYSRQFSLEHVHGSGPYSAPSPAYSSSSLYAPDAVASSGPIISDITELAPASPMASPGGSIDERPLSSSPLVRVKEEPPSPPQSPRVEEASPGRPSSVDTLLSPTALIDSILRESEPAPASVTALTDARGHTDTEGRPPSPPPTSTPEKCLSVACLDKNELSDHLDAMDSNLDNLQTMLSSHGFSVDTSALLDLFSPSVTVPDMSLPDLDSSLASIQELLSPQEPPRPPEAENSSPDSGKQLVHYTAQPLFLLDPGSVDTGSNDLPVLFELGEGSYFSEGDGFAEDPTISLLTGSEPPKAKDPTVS
# Sequence of ETV1 (P50549 whole entry): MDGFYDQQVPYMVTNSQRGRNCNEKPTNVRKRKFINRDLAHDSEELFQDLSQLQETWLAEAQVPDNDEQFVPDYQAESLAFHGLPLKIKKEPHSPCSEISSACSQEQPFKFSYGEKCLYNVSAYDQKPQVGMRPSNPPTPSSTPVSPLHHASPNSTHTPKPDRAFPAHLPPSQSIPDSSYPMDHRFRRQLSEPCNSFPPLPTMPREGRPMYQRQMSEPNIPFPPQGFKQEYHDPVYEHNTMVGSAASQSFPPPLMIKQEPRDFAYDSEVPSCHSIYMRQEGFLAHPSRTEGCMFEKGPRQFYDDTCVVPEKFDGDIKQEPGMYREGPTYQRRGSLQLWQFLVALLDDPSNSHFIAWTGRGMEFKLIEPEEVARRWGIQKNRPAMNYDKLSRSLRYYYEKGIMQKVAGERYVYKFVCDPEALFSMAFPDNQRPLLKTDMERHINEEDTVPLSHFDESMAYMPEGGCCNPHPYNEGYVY
# Sequence of ELF4 (Q99607 whole entry): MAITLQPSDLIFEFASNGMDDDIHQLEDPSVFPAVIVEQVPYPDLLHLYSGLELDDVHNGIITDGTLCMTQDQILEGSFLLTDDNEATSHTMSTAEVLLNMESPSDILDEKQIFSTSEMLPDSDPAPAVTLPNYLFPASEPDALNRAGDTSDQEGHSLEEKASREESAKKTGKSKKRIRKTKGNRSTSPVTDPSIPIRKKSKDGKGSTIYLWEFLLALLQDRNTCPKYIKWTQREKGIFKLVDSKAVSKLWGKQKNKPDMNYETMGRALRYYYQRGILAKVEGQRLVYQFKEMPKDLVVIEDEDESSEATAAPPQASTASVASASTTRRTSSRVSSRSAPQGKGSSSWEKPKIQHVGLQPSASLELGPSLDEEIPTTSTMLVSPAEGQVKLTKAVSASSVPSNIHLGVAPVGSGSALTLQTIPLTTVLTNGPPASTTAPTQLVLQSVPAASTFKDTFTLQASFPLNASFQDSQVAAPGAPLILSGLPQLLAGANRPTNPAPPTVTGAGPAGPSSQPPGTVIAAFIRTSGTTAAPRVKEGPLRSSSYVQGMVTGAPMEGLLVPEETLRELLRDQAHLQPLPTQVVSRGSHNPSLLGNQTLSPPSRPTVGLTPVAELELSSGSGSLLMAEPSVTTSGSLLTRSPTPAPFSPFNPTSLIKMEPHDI
sequence,measurement,setting,value
CCTGCT,binding signal,FLI1,"1.46 fold enrichment (6-mer frequency, TF over GST control)"
same,binding signal,ELK1,"1.72 fold enrichment (6-mer frequency, TF over GST control)"
same,binding signal,GABPA,"1.46 fold enrichment (6-mer frequency, TF over GST control)"
same,binding signal,ERG,"1.65 fold enrichment (6-mer frequency, TF over GST control)"
same,binding signal,ELF1,"1.61 fold enrichment (6-mer frequency, TF over GST control)"
same,binding signal,EHF,"1.61 fold enrichment (6-mer frequency, TF over GST control)"
same,binding signal,SPI1,"1.78 fold enrichment (6-mer frequency, TF over GST control)"
same,binding signal,SPIB,"1.59 fold enrichment (6-mer frequency, TF over GST control)"
same,binding signal,ELK3,"1.61 fold enrichment (6-mer frequency, TF over GST control)"
same,binding signal,FEV,"1.67 fold enrichment (6-mer frequency, TF over GST control)"
same,binding signal,ETV5,"1.64 fold enrichment (6-mer frequency, TF over GST control)"
same,binding signal,HSF1,"1.34 fold enrichment (6-mer frequency, TF over GST control)"
same,binding signal,SPIC,"1.71 fold enrichment (6-mer frequency, TF over GST control)"
same,binding signal,ELF4,"1.69 fold enrichment (6-mer frequency, TF over GST control)"
same,binding signal,ELK4,"1.73 fold enrichment (6-mer frequency, TF over GST control)"
same,binding signal,ETV2,"1.59 fold enrichment (6-mer frequency, TF over GST control)"
same,binding signal,ELF3,"1.47 fold enrichment (6-mer frequency, TF over GST control)"
same,binding signal,CRX,"1.38 fold enrichment (6-mer frequency, TF over GST control)"
same,binding signal,ETV1,"1.68 fold enrichment (6-mer frequency, TF over GST control)"
